This is an account of results in PubChem BioAssay AID431 (Sanford-Burnham Center for Chemical Genomics, 2006).

About 1,100 (1.7%) of roughly 63,000 compounds were called active.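 How the source made its calls: active means compounds whose percent cytotoxicity in the single-dose primary screen, scaled between solvent and toxic-drug controls, exceeds 50; inactive means the rest.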 This excerpt belongs to a sample that is enriched for actives. Entries with a potency or affinity are not part of this list.

A short description of this experiment: cytotoxicity in KRAS-transformed pancreatic duct cells, primary screen, cell-based, fluorescence, HTS (AID 431).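 Further: 0% = DMSO solvent wells and 100% = doxorubicin-treated wells.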 The settings on record: HPDE-C7K KRASV12 cells, Alamar Blue viability, 48 h; at 10 µM; active compounds read high.
Turning to `Cc1ccc(S(=O)(=O)C(C#N)c2nc3ccccc3nc2N2CCC(C)CC2)cc1` (stereo not drawn), the cytotoxicity is 30.1% (inactive).

Turning to `O=C(Nc1ccc(C(F)(F)F)cc1)C1CCCN1S(=O)(=O)c1cccc2cccnc12` (stereo not drawn), the cytotoxicity is 16.9% (inactive).

Take `CCN1CCN(c2ncc3c(n2)CC(c2cc(OC)c(OC)c(OC)c2)CC3=O)CC1` (stereo not drawn): the cytotoxicity is 62.1% (active). Next, `O=C(COC(=O)c1ccc2c(c1)OCO2)NCc1ccc(Cl)cc1`: 8.3% (inactive). Take `Cc1ccccc1N1CCN(C(=O)C2CCCCC2)CC1`: the cytotoxicity was -1% (inactive). Next, `C=CCNC(=O)c1ccccc1NS(=O)(=O)c1ccc(SC)cc1`: 26.3% (inactive); `CCn1c(=N)n(CC(O)c2ccco2)c2ccccc21` (stereo not drawn): -9.8% (inactive). Next, `COC(=O)c1ccc(CSc2nc3c(cnn3-c3ccc(F)cc3)c(=O)[nH]2)o1`: 1.7% (inactive); `Cc1cccc(Cn2cnc3c(nnn3Cc3ccc(Cl)cc3)c2=O)c1`: -2.1% (inactive); `CC(C)CC(NC(=O)C1CCC(C)CC1)C(=O)Nc1ccccn1` (stereo not drawn): -19.7% (inactive).

Turning to `CC(C)Oc1cccc(C(=O)Nc2ccccc2N2CCOCC2)c1`, the cytotoxicity is -2.7% (inactive). The same measure for `NC(=O)c1c(NC(NC(=O)c2ccco2)(C(F)(F)F)C(F)(F)F)sc2c1CCCC2`: 51.3% (active). The same measure for `O=C(OC(C(=O)NCC1CCCO1)c1ccccc1F)c1ccco1` (stereo not drawn): 8.7% (inactive); for `CCC(c1nnnn1Cc1ccco1)N(Cc1ccccc1OC)Cc1cc2cc(C)ccc2[nH]c1=O` (stereo not drawn): -7.4% (inactive). The same measure for `Cc1ccc(NCc2nnc3n2CCCCC3)cc1`: -2.7% (inactive). With `COc1ccc(Cl)cc1NC(=O)CN(C(=O)c1ccco1)C1CCCCC1`, the cytotoxicity was 4.7% (inactive). For the compound `CN1CCN(Cc2cc(COCc3ccccc3)c3cccnc3c2O)CC1`, the cytotoxicity was 4.8% (inactive). For `O=C(CS(=O)(=O)c1ccccc1)N1CCCCCC1`, the cytotoxicity is -9.5% (inactive).

As for `Nc1c(C(=O)NC2CCCC2)c2nc3ccccc3nc2n1/N=C/c1cccnc1`, the cytotoxicity was 66.8% (active).

Take `CCc1nc(NCC2CCCO2)c2oc3ccccc3c2n1` (stereo not drawn): the cytotoxicity was -29.3% (inactive). The same measure for `COc1ccc(-c2nnc(SCCc3ccccc3)n2N)cc1`: 4.3% (inactive); for `CCOC(=O)c1ccc(N2C(=O)C(C)=C(C)C2=O)cc1`: 35.6% (inactive); for `O=S(=O)(Nc1ccc(S(=O)(=O)N2CCOCC2)cc1)c1ccccc1`: 7.6% (inactive). As for `COc1ccc(-c2cnc(SCC(=O)Nc3cc(C)on3)n2Cc2ccco2)cc1`, the cytotoxicity is 0.3% (inactive). Next, `c1ccc(N(c2ccccc2)c2nc(N3CCCC3)nc(-n3ccnc3)n2)cc1`: 1.4% (inactive); `Cn1c(=O)c2cc(S(=O)(=O)N3CCN(c4cccc(C(F)(F)F)c4)CC3)ccc2n(C)c1=O`: -3.4% (inactive). Next, `COc1ccc(OC)c(S(=O)(=O)NCc2cn3c(C)csc3n2)c1`: -5.8% (inactive). Turning to `O=C1c2ccccc2NC(c2ccc(F)cc2)N1Cc1ccco1` (stereo not drawn), the cytotoxicity was 2.1% (inactive). The same measure for `COc1ccc(CSc2nnc(N)s2)cc1F`: 49.9% (inactive). The same measure for `COC(=O)c1ccc2c(=O)n(CCCCCC(=O)NCc3ccccn3)c(=O)[nH]c2c1`: 2.9% (inactive).

On to `CCOC(=O)c1ccc(Oc2nc(NC)nc(SC)n2)cc1`, for which the cytotoxicity was -5.1% (inactive).

For `O=C(Nc1ccc2nc[nH]c2c1)c1ccco1`, the cytotoxicity was 16.9% (inactive). The same measure for `CCOC(=O)C1CCN(C(=O)c2oc3ccc(S(=O)(=O)N4CC(C)CC(C)C4)cc3c2C)CC1` (stereo not drawn): 5.5% (inactive); for `COc1ccc(NS(=O)(=O)c2cc(C)ccc2NC(=O)c2cc(C)oc2C)cc1`: 69.4% (active); for `Cc1nc2sc3c(c2c2nnc(SCC(=O)NCc4ccco4)n12)CCCC3`: 5.1% (inactive). Next, `Cc1[nH]nc(-c2ccc(O)cc2O)c1-c1ccc(Cl)cc1`: 53.9% (active); `Cc1cc(Nc2ccccc2)nc(-c2ccccc2O)n1`: 1.4% (inactive).

Turning to `Cc1ccnc(SCC(=O)Nc2oc(-c3ccccc3)c(-c3ccccc3)c2C#N)n1`, the cytotoxicity was 29.2% (inactive). Next, `CC[C@H]1OC(=O)C[C@@H](O)[C@H](C)[C@@H](O[C@@H]2O[C@H](C)C[C@H](N(C)C)[C@H]2O)[C@@H](CC=O)C[C@@H](C)C(=O)C=C[C@]2(C)O[C@H]2[C@@H]1C`: 76.8% (active); `c1csc(-c2nn3c(C4COc5ccccc5O4)nnc3s2)c1` (stereo not drawn): -1.6% (inactive). Next, `Cc1nc(NC(=O)c2oc3ccccc3c2C)sc1C(=O)N(C)C`: 12.9% (inactive). Next, `CCCC(c1nnnn1C(C)(C)CC)N(Cc1ccco1)Cc1cc2ccc(OC)cc2[nH]c1=O` (stereo not drawn): 55.7% (active); `Cc1c(NC(=O)OCCSc2nc(N(C)C)nc(N(C)C)n2)sc(=S)n1C`: 66% (active); `COc1cc(NC(=O)NCc2ccncc2)cc(OC)c1OC`: -5.3% (inactive). As to `COc1cc(C2C(C#N)=C(C)NC3=C2C(=O)c2ccccc23)cc(OC)c1OC` (stereo not drawn), the cytotoxicity is 80.3% (active).

For the compound `O=C(NC1CCCCC1)n1c(=O)oc2ccccc21`, the cytotoxicity was -35.5% (inactive).

In the case of `Cc1onc(-c2ccccc2)c1C(=O)OCC(=O)Nc1ccc2c(c1)OCO2`, the cytotoxicity was 1.3% (inactive).

Turning to `N#Cc1nc(Cc2ccccc2)oc1NCc1cccnc1`, the cytotoxicity is -11.2% (inactive). The same measure for `COc1ccccc1-c1nnc(Nc2nc3c(OC)cccc3s2)o1`: 56.1% (active); for `CC1(C)Cc2ccccc2-c2nnc(SCC(=O)Nc3ccc4c(c3)OCO4)n21`: 4.9% (inactive). Next, `COc1ccc(O)c(-c2[nH]ncc2C(=O)c2ccccc2C)c1`: 2.7% (inactive); `O=C(O)C1CCCCC1C(=O)Nc1ccc(Cl)cc1Cl` (stereo not drawn): -0.5% (inactive).

Turning to `COc1ccc(CCn2c(N)c(C#N)c3nc4ccccc4nc32)cc1OC`, the cytotoxicity was -1.9% (inactive). The same measure for `COc1cc(-c2nc3cnccn3c2Nc2ccccc2)ccc1O`: 16.3% (inactive). Turning to `CC1CCc2nc(NC(=O)c3ccco3)sc2C1` (stereo not drawn), the cytotoxicity was -5.4% (inactive). Next, `COC(=O)c1ccc(CN(c2ccc(C)cc2)S(=O)(=O)c2ccc3c(c2)OCCO3)o1`: 7.1% (inactive); `CCOC(=O)Cn1c(-c2nonc2NC(=O)c2ccccc2F)nc2ccccc21`: 41% (inactive).

Consider `CCn1c2c(c3cc(C(=O)O)ccc31)CCCC2=O`, for which the cytotoxicity is -19.1% (inactive). Take `Cc1ccc(C)c(S(=O)(=O)C(C#N)c2nc3ccccc3nc2N2CCOCC2)c1` (stereo not drawn): the cytotoxicity is -1.1% (inactive). The same measure for `Cc1ccc2ncccc2c1NS(=O)(=O)c1ccccc1`: -4.5% (inactive).

For `CCNc1sc(C(=O)c2cccs2)c(N)c1C#N`, the cytotoxicity is -11.8% (inactive). On to `Oc1ccc(Nc2nc(NCC3CCCO3)c3ccccc3n2)cc1` (stereo not drawn), for which the cytotoxicity is 46.8% (inactive). Turning to `Cc1ccc2cc(CN(Cc3ccccc3)Cc3nnnn3C3CCCC3)c(=O)[nH]c2c1`, the cytotoxicity was 56.3% (active). The same measure for `O=C(CSc1ncc(-c2ccc(F)cc2)[nH]1)Nc1cccc(O)c1`: 25.6% (inactive); for `O=c1c2ccccc2nc(SCc2cc(F)cc3c2OCOC3)n1Cc1ccco1`: -5.3% (inactive); for `O=C(Nc1ccc2c(c1)oc1ccccc12)c1ccncc1`: 7.8% (inactive). Next, `CCn1c(SCC(=O)NCc2ccco2)nc2cccnc21`: -20.4% (inactive).

As for `CCOC(=O)N1CCN(C(=O)C2COc3ccccc3O2)CC1` (stereo not drawn), the cytotoxicity was 11.8% (inactive).

For `O=C(NCc1ccccn1)Nc1ccc(Cl)c(Cl)c1`, the cytotoxicity was 1.8% (inactive). Next, `C/C(Cl)=C\Cn1c(N2CCCCCC2)nc2c1c(=O)n(C)c(=O)n2C`: 12% (inactive). Next, `CCCc1cc(C(=O)Cc2ccc(F)cc2)c(O)cc1O`: 80.9% (active); `O=C(NCCc1cn2ccccc2n1)c1ccc(Br)o1`: -1.7% (inactive); `O=C(Nc1cccnc1)c1ccc(Cl)c(S(=O)(=O)N2CCCCCC2)c1`: -5.1% (inactive). Next, `Cc1cc(C)c2[nH]c(=O)c(CN(Cc3ccco3)C(=O)C3CCCO3)cc2c1` (stereo not drawn): -35.5% (inactive); `Cn1c(Cl)cnc1C1CC(=O)c2cc(Cl)ccc2O1` (stereo not drawn): 67.1% (active); `Cc1ccccc1Cn1cc(NC(=O)c2cc3nc(-c4ccco4)cc(C(F)(F)F)n3n2)cn1`: 30.9% (inactive). As to `CC(NC(=O)CSc1ncccn1)c1ccccc1` (stereo not drawn), the cytotoxicity was 1.8% (inactive).

On to `Cc1cccc(NC(=O)CSc2nnc(-c3ccccc3)n2N)c1C`, for which the cytotoxicity was -15% (inactive). Next, `CCCCn1c(SCC(=O)OCC)nc2c1c(=O)[nH]c(=O)n2C`: 2.4% (inactive). In the case of `O=C(CCn1c(=O)c2sccc2n(CC(=O)OCc2ccccc2)c1=O)NCc1ccco1`, the cytotoxicity was -12.9% (inactive).

Turning to `c1csc(C2C3=C(Nc4ncnn42)c2ccccc2OC3)c1` (stereo not drawn), the cytotoxicity was 8.9% (inactive). The same measure for `Cc1ccc(Nc2cc(C)nn2-c2nc(C)cc(=O)[nH]2)cc1`: 101% (active). The same measure for `COc1ccc(OC)c(Nc2cc(C)nc3ccccc23)c1`: 1.1% (inactive); for `O=C(c1cc(Cl)ccc1Cl)N1CCN(c2ccccn2)CC1`: 1.5% (inactive).

Regarding `Cn1cc(/C=N/n2cnc3scc(-c4ccccc4)c3c2=O)c2ccccc21`, the cytotoxicity is 48.5% (inactive). Next, `CCN(CC(=O)Nc1ccc2c(c1)OCCO2)C(=O)C1CCCCC1`: -7.3% (inactive). `Oc1ccc(Nc2nc(N3CCCC3)c3ccccc3n2)cc1`: the cytotoxicity is 94.4% (active). The same measure for `COc1cccc(C(=O)c2sc(NC(C)C)nc2N)c1`: 72.7% (active); for `Cc1ccc(NC(=O)c2cc(NC(=O)c3ccco3)ccc2N2CCCCC2)cc1`: 19.3% (inactive). The same measure for `O=C1c2ccccc2-c2nccnc21`: -3.8% (inactive); for `COc1cc(S(=O)(=O)N2CCN3CCCC3C2)ccc1-n1cnnn1` (stereo not drawn): 6.5% (inactive); for `CCOC(=O)c1c(N)sn(-c2ccccc2)c1=S`: 13.3% (inactive). Next, `CCOC(=O)c1ccc(NC(=O)CN2CCN(c3ccccc3)CC2)cc1`: -0.6% (inactive).
